According to PubChem BioAssay (NCATS):
Inconclusive results are not listed. Values without a mark were called inactive. The call rests on the fitted dose curve; in most records, active means well fitted inhibition curve with a large enough effect; inconclusive means small, poorly fitted or top-dose-only effect; inactive means flat fitted curve, though single readings scatter.

What follows are molecules tested against Calcium and integrin-binding protein 1 (Homo sapiens) (UniProt Q99828) (assay: Primary qHTS for Identification of Calcium Integrin Binding Protein 1 (CIB1) Competitor (AID 1508620; further: top concentration of the series differs between compounds)). Conditions: CIB1-GST / FITC-alphaIIb peptide fluorescence polarization; series mostly up to 114 µM; activity change, negative = inhibition: at the top concentration.
Chain of Calcium and integrin-binding protein 1 (Homo sapiens) (Q99828 whole entry, looked up): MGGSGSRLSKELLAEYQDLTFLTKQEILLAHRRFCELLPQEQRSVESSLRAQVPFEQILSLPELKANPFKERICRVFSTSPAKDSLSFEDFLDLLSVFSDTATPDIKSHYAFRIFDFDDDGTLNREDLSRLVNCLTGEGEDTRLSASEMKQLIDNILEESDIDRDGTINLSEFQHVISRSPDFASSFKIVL
How it was run: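 Fluorescence polarization competition: GST-tagged CIB1 (1 uM final) preincubated with compound 15 min at room temperature, then FITC-labelled alphaIIb peptide (100 nM final) added. After 15 min at room temperature, polarization read at Ex 480/Em 540.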
On the % scale 0 is the no-effect control and ±100 the full control effect.

Row | SMILES | activity change, negative = inhibition
1 | CC(C)CC1NC(=O)C(C)NC(=O)C(CC(C)C)OC(=O)CCCNC1=O (configuration not stated) | 1.17% [at 57.7 µM]
2 | C[C@@H]1O[C@@H](O[C@H]2[C@H](O[C@H]3[C@H](O[C@H]4CC[C@@]5(C)C(CC[C@]6(C)C5CC=C5[C@@H]7CC(C)(C)CC[C@]7(C(=O)O[C@@H]7O[C@H](CO)[C@@H](O[C@@H]8O[C@@H](C)[C@H](O)[C@@H](O)[C@H]8O)[C@H](O)[C@H]7O)CC[C@]56C)C4(C)C)OC[C@H](O)[C@@H]3O)O[C@H](CO)[C@@H](O)[C@@H]2O)[C@H](O)[C@H](O)[C@H]1O (some centres not stated) | -0.624% [at 12.4 µM]
3 | C[C@H]1CC(=O)Nc2cccc(-c3cnn(C(C)(C)C)c3)c2N1 | -0.219%
4 | COc1cc(OC)cc(C(=O)Nc2ccc(Cl)c(-c3nc4ccc(N(C)C)cc4[nH]3)c2)c1 | 2.94%
5 | CC1=CC2C(CC1OC1OC(CO)C(O)C(O)C1O)C(C)CC(=O)C2C(C)C (configuration not stated) | -6.49% [at 57.7 µM]
6 | CCC(C)C(=O)OC1CC(C)C=C2C=CC(C)C(CCC(O)CC(O)CC(=O)O)C21 (configuration not stated) | 3.31% [at 57.7 µM]
7 | Cc1cc(OCc2nc(-c3ccccc3Cl)cs2)ccc1OCC(=O)O | 6.5%
8 | Cc1c2cc(c(C(=O)O)c1C)OC1OC(C(O)C(O)C1O)C(O)C(O)C1OC(O2)C(O)C(O)C1O (configuration not stated) | 1.65% [at 57.7 µM]
9 | C#CC[C@H](c1nc2cc(Cl)ccc2c(=O)n1Nc1ccccc1)N(CCCN)C(=O)c1cccc(Cl)c1F | 0.94%
10 | CC12CCC(=O)C=C1C(O)CC1C2C(O)CC2(C)C1CC[C@]2(O)C(=O)CO (some centres not stated) | 4.73% [at 30.2 µM]
11 | N[C@H]1Cc2ccccc2N(O)C1=O | 0.0448%
12 | COc1c2c(c(C)c3c1C(=O)OC3)O[C@@]1(C)CCC3(C(C)(C)O)OC(=O)CC[C@]3(C)[C@H]1C2 (some centres not stated) | 4.44% [at 57.7 µM]
